PubChem BioAssay (NCI)
Compounds without any hit were thinned out: in the full panel of roughly 83,000, 20% have a hit.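 48-hour exposure, single concentration, 96-well plates; percent growth endpoint where 0 means no net growth. Active: below 10.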 Unmarked numbers belong to inactive results. Calls of active or inactive are those of the source.

Columns and labels:
Assay in all cases: NCI-60 one-dose screen, 48 h (100 = growth as untreated, 0 = no growth, -100 = all killed)
Conditions in all cases: 10 µM unless noted
[1] = system: NCI-H23 lung
[2] = system: NCI-H226 lung
[3] = system: NCI-H322M lung
[4] = system: HOP-62 NSCLC
[5] = system: NCI-H460 lung
[6] = system: HOP-92 NSCLC
[7] = system: NCI-H522 lung
[8] = system: A549/ATCC NSCLC
[9] = system: 786-0 renal
[10] = system: COLO 205 colon

Row | SMILES | growth [1] [%] | growth [2] | growth [3] | growth [4] | growth [5] | growth [6] | growth [7] | growth [8] | growth [9] | growth [10]
1 | CN1CCN(C(=S)S)CC1 | 104 | 109% | 129% | 108% | 116% | 104% | 94.5% | 94% | 105% | 80.9%
2 | C/C(Cc1ccccc1)=N\O | 109 | 112% | 110% | 118% | 107% | 84% | 106% | 103% | 102% | 116%
3 | Cc1ccc(Cc2ccc(C)cc2)cc1 | 106 | 100% | 98.3% | 98.1% | 111% | 97.5% | 95.3% | 102% | 96.1% | 107%
4 | Cc1c(Cl)cccc1NC(=S)NC(=O)c1ccccc1 | 85.5 | 90.8% | 97.4% | 110% | 103% | 71.8% | 59% | 75% | 120% | 109%
5 | CSc1cnc2ccccc2n1 | 103 | 103% | 94.4% | 84.7% | 102% | 99.6% | 80% | 82.8% | 107% | 116%
6 | OCCOc1ccc(-c2cc(-c3ccccn3)nc(-c3ccccn3)c2)cc1 | 18.5 | 0.498% (active) | 9.08% (active) | 4.56% (active) | 0.477% (active) | -1.12% (active) | -18.8% (active) | 4.79% (active) | 1.56% (active) | 0.364% (active)
7 | C1=NCCc2ccccc21 | 93.8 | 85.8% | 105% | 89.4% | 103% | 92.1% | 114% | 98.5% | 103% | 101%
8 | O=C1NCC2CCCC1C2 (stereo not given) | 105 | 104% | 96.8% | 115% | 120% | 130% | 90.3% | 97.6% | 99.5% | 119%
9 | ClCC(Cl)C1CCC(Cl)C(Cl)C1 (stereo not given) | 105 | 119% | 107% | 111% | 107% | 105% | 102% | 98.2% | 96.8% | 109%
10 | CN1CCCN(C(c2ccccc2)c2ccc(Br)cc2)CC1 (stereo not given) | 87.1 | 78.2% | 39.7% | 76.8% | 82.5% | 25.8% | 90.8% | 87.7% | 79.1% | 81.5%
11 | CCCCNc1ccc(-c2ccc(NCCCC)cc2)cc1 | 65.5 | 73.4% | 95.9% | 91.2% | 65.8% | 97.7% | 46.2% | 61.6% | 58.9% | 111%
12 | NCCCN1CCCC1=O | 101 | 109% | 96.9% | 112% | 113% | 105% | 92.6% | 91% | 105% | 111%
13 | CCOC(=O)c1ccc(C(C)(C)C)cc1 | 102 | 101% | 101% | 107% | 109% | 117% | 105% | 102% | 104% | 108%
14 | C=CC(=O)OC1CCC(C(C)(C)CC)CC1 (stereo not given) | 108 | 106% | 110% | 103% | 105% | 115% | 100% | 109% | 105% | 105%
15 | CCNC(=O)Oc1ccc[nH]c1=O | 105 | 115% | 102% | 102% | 102% | 94% | 88.4% | 91.8% | 100% | 117%
16 | C=CCNC(=S)N/C=C(/C(=O)c1ccccc1)c1ccccc1 | 97.4 | 104% | 111% | 96.7% | 104% | 95.7% | 109% | 103% | 111% | 95.3%
17 | C/C=C/C1OCC(CC)C(CCC)O1 (stereo not given) | 113 | 111% | 111% | 111% | 109% | 110% | 91.1% | 88% | 111% | 114%
18 | CSCCC(NC(=O)C(Cl)Cl)C(=O)O (stereo not given) | 99 | 88.5% | 99.6% | 77.9% | 114% | 85.2% | 86.8% | 80.5% | 101% | 99.7%
19 | CCOC(=O)Nc1nccs1 | 112 | 99.6% | 99.6% | 103% | 104% | 92.3% | 104% | 98.3% | 100% | 104%
20 | O=S(=O)(O)C(C(I)I)S(=O)(=O)O | 95.4 | 98.7% | 107% | 109% | 105% | 106% | 108% | 104% | 110% | 110%
21 | C/C(O)=C(/C=N\C(=S)Nc1ccc(S(=O)(=O)Nc2nccs2)cc1)C(=O)Nc1ccccc1C | 94.6 | 73.2% | 99.7% | 96.1% | 102% | 87.5% | 91.6% | 92.6% | 96.7% | 104%
22 | Clc1ccc(-c2noc(/C=C\c3ccccc3)n2)cc1 | 101 | 93.1% | 87.1% | 106% | 109% | 99.3% | 87% | 87.9% | 99.4% | 105%
23 | CS(=O)(=O)c1ccc(/C=C\C(=O)O)cc1 | 106 | 96.1% | 108% | 99.5% | 94.3% | 94% | 99.5% | 106% | 108% | 109%
24 | CC(CO)(CO)C(=O)O | 110 | 96.8% | 99.3% | 95.7% | 105% | 86.3% | 101% | 102% | 105% | 109%
25 | C=CCS(C)(=O)=O | 106 | 96.7% | 102% | 87.3% | 105% | 99.4% | 92.8% | 92.9% | 99.4% | 96.5%
26 | Cc1cc(C(=O)c2ccccc2)cc(C)c1O | 98.2 | 99.2% | 101% | 95.2% | 110% | 74.3% | 104% | 102% | 100% | 103%
27 | CC(=O)NC(CCC(=O)c1ccccc1)C(=O)O (stereo not given) | 101 | 91.1% | 98.5% | 76.2% | 102% | 97.6% | 90.2% | 63.3% | 87.9% | 108%
28 | Cc1c(-c2ccc(C3CCCCC3)cc2)nc2ccc(F)cc2c1C(=O)O | 53.5 | 64.1% | 56.4% | 61.7% | 7.22% (active) | 83.3% | 38.5% | 21.3% | 38% | 44.2%
